The record followed here is PubChem BioAssay AID1259422 (The Scripps Research Institute Molecular Screening Center, 2018).

As a reminder, the inhibition is the change of the read-out against control, counted positive when it falls.

Each structure is given as a SMILES string. Several values for one entry are separate records, joined by “and”; a condition that tells them apart may be missing. Equal entries are not always repeated. Among all 640,000 compounds or so, about 9,300 (1.5%) were called active. No stated cut-off is given here; in the data, active means inhibition above about 32%; inactive means the rest. The full list was thinned out, with actives kept by preference.

The nature of this test: TEAD-YAP interaction inhibition, primary screen, TEAD-YAP interaction inhibitor project, luminescence, HEK-TIYL cells (AID 1259422).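 Further: 0% = median of test compound wells and 100% = reference inhibitor wells.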 To be noted: TEAD-Gal4/YAP UAS-luciferase luminescence, at 9.12 µM, active compounds read high.
`Cc1ccc2nc(-c3cccc(NC(=O)c4cc([N+](=O)[O-])ccc4Br)c3)oc2c1`: the inhibition was 6.62% (inactive). The figure for `COc1ccc(C2CC(=O)C3=C(C2)Nc2ccccc2NC3c2cccc(Cl)c2)cc1` (stereo not drawn) is 1.54% (inactive).

With `Cc1ccc(C(=O)Nc2ncc(Cc3ccc(Cl)cc3)s2)o1`, the inhibition was -24.8% (inactive). Regarding `Cc1ccc2cc(CN(CCCO)S(=O)(=O)c3ccccc3[N+](=O)[O-])c(=O)[nH]c2c1`, the inhibition is -39.4% (inactive). The figure for `COc1ccc(CSc2n[nH]c(C)n2)cc1Cl` is 44.5% (active). Turning to `CCOC(=O)C1=C(C)N=c2s/c(=C\c3ccc(-c4ccc([N+](=O)[O-])cc4)o3)c(=O)n2C1c1cccs1` (stereo not drawn), the inhibition is 6.56% (inactive).

As to `C/C(CC(=O)Nc1cccc2ccccc12)=N\NC(=O)c1cccnc1`, the inhibition was -13.7% (inactive). The figure for `CC(C)(C)c1ccc(C(=O)NNC(=O)c2ccccn2)cc1` is 41.6% (active); for `CC(=O)N1c2ccccc2N=C(c2ccc(C)cc2)CC1c1ccc([N+](=O)[O-])cc1` (stereo not drawn) it is 2.03% (inactive). The figure for `CCc1cccc2sc(N(Cc3ccccn3)C(=O)CSCc3ccccc3)nc12` is 2.11% (inactive).

Take `COc1cccc(-c2nnc(SCC(=O)Nc3ccccc3)n2-n2cccc2)c1`: the inhibition is 47.3% (active). `COc1cc(Nc2nc(-c3ccc(C(=O)NC4CC4)cc3)nc3c2ncn3-c2ccsc2)cc(OC)c1OC`: the inhibition is 22.8% (inactive). Under `COc1cc(C2Nc3ccccc3NC3=C2C(=O)CC(c2ccccc2Cl)C3)cc(Cl)c1O` (stereo not drawn) stands 54.8% (active). The figure for `CN(C(=O)Cn1nc2c3ccccc3nc(C3CC3)n2c1=O)C1CCCCC1` is -4.4% (inactive); for `CC1=C(C(=O)OCc2ccccc2)C(c2ccccc2F)CC(=O)N1` (stereo not drawn) it is 0.13% (inactive); for `Cc1c(/C=N\Nc2ccc([N+](=O)[O-])cc2)c2ccccc2n1C` it is 12.8% (inactive). Take `CCCCN(CC)CCNC(=O)CCNC(=O)Cn1cnc2sc3c(c2c1=O)CCCC3`: the inhibition is -4.71% (inactive). In the case of `c1ccc(-n2nnnc2SCc2nc3ccccc3s2)cc1`, the inhibition was -47.7% (inactive). Under `Cc1ccc2nc(-c3ccc(NC(=O)CSc4n[nH]c(N)n4)cc3)sc2c1` stands 48.5% (active); under `COc1ccccc1C1C2=C(COC2=O)Nc2c1c(=O)n(C)c(=O)n2C` (stereo not drawn), 6.62% (inactive).

Regarding `O=C1C2C3C=CC(C3)C2C(=O)N1c1ccc(Oc2ccc(Br)cc2)cc1` (stereo not drawn), the inhibition was -3.86% (inactive).

Consider `Oc1ccc(/C=N/Nc2ccccc2Cl)c(O)c1O`, for which the inhibition was -1.62% (inactive). With `CC(=O)NC1C(Oc2ccc(C)cc2C)OC(COC(C)=O)C(OC(C)=O)C1OC(C)=O` (stereo not drawn), the inhibition was 0.55% (inactive). Turning to `O=C(/C=C/c1cccs1)N1CC[C@@H]2[C@H](CCCN2C(=O)c2ccc3[nH]ccc3c2)C1`, the inhibition is -4% (inactive). The figure for `O=C(COC(=O)c1cc(-c2ccccc2)nc2ccccc12)c1ccccc1` is -10% (inactive); for `Cc1ccc2oc(=O)c3cnn(CC(=O)N4CCN(c5ccccn5)CC4)c3c2c1` it is 1.66% (inactive); for `COc1cccc(/C=N/NC(=O)c2ccccc2I)c1O` it is 13.4% (inactive). Consider `N#C/C(=C\c1ccc(N2CCOCC2)cc1)c1ccccn1`, for which the inhibition was 90.2% (active). As for `COc1ccc(CCNc2nc(C)nc3sc(C)cc23)cc1OC`, the inhibition was 41.7% (active). Turning to `Cc1cc(C)n2nc(SCC(=O)NCCCN3CCCC3=O)nc2n1`, the inhibition is 6.95% (inactive).

Take `COC(=O)c1cnc(N(C)C2CCCCC2)c2ccccc12`: the inhibition is 6.67% (inactive). For the compound `COc1cccc(NC(=O)Cn2c(=O)c(C(F)(F)F)nc3ccccc32)c1`, the inhibition is 5.63% (inactive). Take `CCn1c(COc2ccccc2)nnc1Sc1ccc([N+](=O)[O-])cc1C=O`: the inhibition is 59.5% (active).

For `CCOc1ccccc1Nc1nnc(Cc2ccc(OC)cc2)c(=O)[nH]1`, the inhibition is 3.03% (inactive). On to `O=C(NCCOc1ccccc1)c1cc(NC2CCN(Cc3ccccc3)CC2)nc2ccccc12`, for which the inhibition was 10.3% (inactive). The figure for `CCN1/C(=C/c2cc(C)[n+](N3CCN(C)CC3)c(C)c2)Sc2ccccc21` is 75.1% (active); for `CCOc1cccc(/C=N/NC(=O)c2ccc(C)nc2)c1O` it is 18.1% (inactive); for `COc1ccc(OC)c(NC(=O)CSc2nc3cc(OC)ccc3cc2C#N)c1` it is 6.71% (inactive).

Regarding `O=C1C(=O)N(CCCn2ccnc2)C(c2ccc(Cl)cc2)/C1=C(/O)c1ccccc1` (stereo not drawn), the inhibition was 7.39% (inactive). The figure for `Cc1nc(N)sc1-c1csc(Nc2ccc(O)cc2)n1` is 2.78% (inactive); for `O=C(Nc1ccccn1)c1cc2c(s1)CCCC2` it is 93.2% (active); for `O=C(CSc1nc2[nH]ncc2c(=O)n1-c1ccccc1)Nc1ccc(Br)cc1F` it is 8.04% (inactive). For `COc1ccc(CNC(=O)c2ccccc2N(Cc2ccccc2)S(=O)(=O)c2ccc(C)cc2)cc1`, the inhibition was 1.46% (inactive).

As for `COc1cccc(N2CCN(CC(=O)Nc3ccccc3C(N)=O)CC2)c1`, the inhibition is 91.2% (active). The figure for `COc1ccc(-n2nc(C(=O)N3CCN(C)CC3)c3ccccc3c2=O)c(OC)c1` is 3.03% (inactive); for `O=C(Cc1c(F)cccc1Cl)Nc1cc(C(=O)Nc2cccc(C(F)(F)F)c2)ccc1N1CC2CC(C1)c1cccc(=O)n1C2` (stereo not drawn) it is 2.29% (inactive); for `CCC1CCCCN1C(=O)Cn1c2ccccc2c(=O)c2cc(C)ccc21` (stereo not drawn) it is -3.07% (inactive). Take `COC(=O)NCC(C)OC(=O)Nc1ccc(C)cc1` (stereo not drawn): the inhibition was -12.2% (inactive).

As to `COc1ccc(C(=O)N=c2sc3cc4c(cc3n2C)OCCO4)cc1OC`, the inhibition is -1.41% (inactive). On to `O=c1cc(-c2ccccc2)nc(NNc2ccccc2)[nH]1`, for which the inhibition was 2.03% (inactive). For `Cc1nc(-c2ccc(NC(=O)c3cccc(Br)c3)cc2)cs1`, the inhibition was -71.4% (inactive). Under `COC(=O)N1CCC(C(=O)N(C)C(c2ccc(F)cc2)c2ccccn2)CC1` (stereo not drawn) stands 11.1% (inactive); under `Cc1ccccc1-n1c(SCC#N)nc2c(sc(=S)n2-c2ccccc2C)c1=O`, -17.8% (inactive). The figure for `c1c2c(cc3sc(N4CCCCC4)nc13)OCCO2` is 80.9% (active); for `Cc1ncn(-c2ccc(Nc3ncc(-c4cnn(C)c4)c(-c4cnn(C)c4)n3)cc2)n1` it is -5.05% (inactive); for `Cc1ccc(-c2nc(CSCC(=O)N3CCC(C(N)=O)CC3)c(C)o2)cc1` it is 10.6% (inactive). Take `S=C(Nc1nc2ccccc2[nH]1)Nc1nc2ccccc2[nH]1`: the inhibition was -3.78% (inactive). The figure for `COc1ccc(-c2nc(Nc3ccc(C)c(F)c3)c3ccccc3n2)cc1OC` is -0.35% (inactive); for `O=C1C=C(Nc2ccc(O)cc2)c2ccccc2C1=O` it is 93.2% (active).

As to `COc1ccc(-c2nc(Nc3cc(OC)c(OC)c(OC)c3)c3ncn(C(C)C)c3n2)cc1`, the inhibition was 23.6% (inactive). As for `O=c1cc(Nc2ccc(Br)cc2)c2ccccc2o1`, the inhibition was 0.69% (inactive). Turning to `c1ccc(-n2cnc3c(NCc4nc5ccccc5[nH]4)nc(Nc4nccc5ccccc45)nc32)cc1`, the inhibition was 7.74% (inactive). Take `Cc1cccc(Cc2cnc(NC(=O)COc3cccc(C)c3)s2)c1`: the inhibition was 5.87% (inactive).

Regarding `FC(F)(F)c1cccc(CNc2nc(N3CCN(c4ccccn4)CC3)nc3c2ncn3-c2ccsc2)c1`, the inhibition was -7.69% (inactive). Under `COc1ccc(/C=N/NC(=O)COc2ccc(Cl)cc2Br)cc1OC` stands 8.94% (inactive); under `CCOc1ccc(NC(=O)/C(C#N)=C\c2ccc(O)cc2)cc1`, -6.14% (inactive); under `Cc1ccc(OCCSc2nc(N)cc(=O)[nH]2)cc1`, -7.78% (inactive). Under `O=C(Nc1ccc(C23CC4CC(CC(C4)C2)C3)cc1)c1cccs1` stands 85.4% (active); under `COc1ccc(Nc2nc3nonc3nc2Nc2ccc(OC)cc2OC)c(OC)c1`, -7.35% (inactive). `Cc1cc(Nc2ccc(N3CCOCC3)cc2)nc(NCc2ccc3c(c2)OCO3)n1`: the inhibition was 38.4% (active). The figure for `CCOc1ccc(/C(O)=C2/C(=O)C(=O)N(CCN(CC)CC)C2c2ccc(F)cc2)cc1C` (stereo not drawn) is -0.51% (inactive); for `Cc1cc(NCc2ccccc2)nc(-n2nc(C)cc2C)n1` it is 65.4% (active).

In the case of `CCc1ccc(NC(=O)C2CCN(S(=O)(=O)c3ccc4c(c3)CCC(=O)N4)CC2)cc1`, the inhibition is -10.1% (inactive). Consider `CCC(Oc1ccccc1)C(=O)NC(C)C` (stereo not drawn), for which the inhibition is 12.4% (inactive). Under `O=[N+]([O-])/C=C\c1ccc(N2CCCCC2)cc1` stands 31.3% (inactive). The figure for `Cc1cccc(NC(=O)CSc2nc3ccc([N+](=O)[O-])cc3[nH]2)c1` is 8.94% (inactive); for `COc1ccc(-c2nc3ncnc(NCc4ccccc4)c3[nH]2)cn1` it is 45% (active); for `Cc1cccc2nc(NC(=O)c3ccnn3C)sc12` it is -7.31% (inactive).

For the compound `O=C(Nc1ccc(-c2nc3cccnc3s2)cc1)C1CCCC1`, the inhibition was 51.9% (active). For `Cn1c(=O)n(CC(=O)Nc2ccc(F)cc2)c(=O)c2ccccc21`, the inhibition is 14% (inactive). Take `C=CCNC(=O)Cn1cnc2c([nH]c3ccc(C)cc32)c1=O`: the inhibition was 3.72% (inactive).

Take `Cc1cc(-c2nc3cc(N)ccc3o2)ccc1Br`: the inhibition was 1.99% (inactive). Under `CC[C@]1(O)CC2CN(CCc3c([nH]c4ccccc34)[C@@](C(=O)OC)(c3cc4c(cc3OC)N(C=O)[C@H]3[C@@](O)(C(=O)OC)[C@H](OC(C)=O)[C@]5(CC)C=CCN6CC[C@]43[C@@H]65)C2)C1` (stereo partly drawn) stands 50.8% (active) and 57.9% (active) and 55.9% (active); under `Cc1ccc(NC(=O)c2ccc(C#N)cc2)c(C(=O)c2ccccc2)c1`, 4.87% (inactive). For `Cc1cccc(NC(=O)/C=C/c2ccc(F)cc2)c1`, the inhibition is 34.1% (active). With `CCN(CC)C(=O)CSc1nc2ccsc2c(=O)n1CCc1ccccc1`, the inhibition was 16.3% (inactive). For `COc1ccccc1NC(=O)NC(CC(=O)O)c1ccc(C)cc1` (stereo not drawn), the inhibition was 3.42% (inactive).

Turning to `CCN(c1cccc(C)c1)S(=O)(=O)c1cc(C(=O)Nc2ccc(Oc3ccccc3)cc2)ccc1F`, the inhibition is 35.4% (active). The figure for `CCOC(=O)c1ccc2c(c1)C(=O)N(c1ccc3ccccc3c1)C2=O` is -2.85% (inactive); for `CCN1CCN(c2ncc(C(=O)Nc3ccc(OC)c(Cl)c3)c3ccccc23)CC1` it is -15.1% (inactive); for `CCCN1C(=O)c2ccccc2NC1c1ccc(OC)c(COc2ccc(Cl)cc2)c1` (stereo not drawn) it is 1.41% (inactive). Under `CC(C)c1ccc(OCC(O)CN2CCN(c3ccccn3)CC2)cc1` (stereo not drawn) stands -5.32% (inactive); under `CN(Cc1ccccc1)CC(O)COc1ccc(CNCCN2CCCCC2)cc1` (stereo not drawn), 3.88% (inactive). Under `CCN(CC)C(=O)c1cc(-c2ccc(O)cc2)on1` stands -1.47% (inactive); under `CCN(CC)CCn1c(=S)sc2c(=O)n(-c3ccccc3OC)c(SCc3ccccc3Cl)nc21`, -5.55% (inactive). For the compound `Fc1ccc(C2C=C(c3cccs3)NC(=S)N2)cc1` (stereo not drawn), the inhibition is 13.5% (inactive). For `c1ccc(Nc2nccc(Nc3ccc(N4CCOCC4)cc3)n2)cc1`, the inhibition was 16.2% (inactive). The figure for `Cc1occc1C(=O)Nc1cccc(F)c1` is -4.37% (inactive).
